Several values for one entry are separate records, joined by “and”; a condition that tells them apart may be missing. Equal entries are not always repeated. Inconclusive results are not listed. Values without a mark were called inactive. Activity calls are given as the source filed them. The call rests on the fitted dose curve; in most records, active means well fitted activation curve with a large enough effect; inconclusive means small, poorly fitted or top-dose-only effect; inactive means no such curve, though single readings can be large or run the other way. Non-standard residues stand in square brackets, D forms with d. Residues, ends and D or L forms follow the SMILES beside them. Peptide text beside a SMILES is read from it. *: point of attachment. Sta = CC(C)C[C@H](N)[C@@H](O)CC(=O)O; Isovaleryl = CC(C)CC(=O)*
target: Cellular tumor antigen p53 (Homo sapiens) (UniProt P04637); assay: Primary qHTS for small molecule compounds that upregulate eGFP-tagged delta133p53alpha (in N-terminal) cells. (AID 2060322); settings: NCI-H358 eGFP-delta133p53alpha fluorescence, 24 h; activation: active compounds read high; further: nearly all actives have a fitted effect of over 75% in size;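 on activation: cells pre-induced with doxycycline then dosed without doxycycline; series mostly up to about 56 µM; 0% = DMSO vehicle and 100% = reference activator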
Sequence (P04637 whole entry, looked up): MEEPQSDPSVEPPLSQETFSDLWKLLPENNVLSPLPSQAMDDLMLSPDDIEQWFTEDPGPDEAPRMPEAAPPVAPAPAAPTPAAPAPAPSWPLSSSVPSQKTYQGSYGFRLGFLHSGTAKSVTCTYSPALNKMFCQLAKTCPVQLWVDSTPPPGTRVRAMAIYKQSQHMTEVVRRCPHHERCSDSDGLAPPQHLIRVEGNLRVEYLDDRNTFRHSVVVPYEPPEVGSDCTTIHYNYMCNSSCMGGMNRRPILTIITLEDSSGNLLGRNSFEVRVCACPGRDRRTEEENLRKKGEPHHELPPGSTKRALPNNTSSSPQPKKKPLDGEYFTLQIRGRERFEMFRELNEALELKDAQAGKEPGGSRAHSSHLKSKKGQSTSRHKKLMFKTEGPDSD
Excerpt: Assay Development and Screening Technology
National Center for Advancing Translational Sciences (NCATS),
National Institute of Health (NIH), Rockville, Maryland
Cellular senescence (CS) is one of the hallmarks of aging and age-related diseases. Senescent cells are characterized by an irreversible growth arrest, an increase in senescence-associated beta-galactosidase (SA-beta-gal) activity and p16INK4a expression, an activation of the DNA damage response pathways, and the emergence of a senescence-associated secretory phenotype (SASP).
Delta133p53alpha, a human/primate-specific p53 protein isoform, delays or inhibits the induction of CS and SASP in various types of human cells, including progeria-derived fibroblasts, primary normal astrocytes, and CD8+ T lymphocytes. Induction of delta133p53alpha with small molecule compounds may provide therapeutic opportunities for inhibition of senescence/SASP-associated pathologies in progeria syndromes, astrocyte-mediated neuroprotection in neurodegenerative diseases, and possibly prevention and treatment of a wider range of senescence- and aging-associated diseases.
Here we report the development and validation of a cell-based quantitative high throughput screening (qHTS) assay in 1,536-well format. This qHTS assay uses the NCI-H358 cell line with doxycycline-inducible expression of enhanced green fluorescent protein (eGFP)-tagged delta133p53alpha, which allows efficient and highly quantitative measurement of the protein levels.
PROTOCOL TABLE (as described by Inglese J, Shamu CE and Guy RK. 2007)
SEQUENCE No. (e.g., 1, 2, 3, etc.); […] (e.g., Cells, Incubation, Reagent, etc.); VALUE; DESCRIPTION.
1; Cells; 4uL; 800 doxycycline treated cells / well in doxycycline-free media, 1536-well black, clear-bottom low base Aurora microplates.
2; Compounds; 23 nL; Kalypsis pin tool (Wako) equipped with 1536-well pin heads, 5-azacytidine positive control.
3; Incubation; 24 hr; 37C, 5% CO2; 95% relative humidity.
4; Aspiration; 1x; BioTek EL406 washer dispenser (Agilent).
5; Fixing; 3.5% paraformaldehyde, BioTek EL406 washer dispenser (Agilent).
6; Washing; 1x PBS; BioTek EL406 washer dispenser (Agilent).
7; Nuclei staining; 1:1000 dilution of Hoechst 33342 (Thermofisher), BioTek EL406 washer dispenser (Agilent).
8; Incubation; 20 min; in the dark at room temperature.
9; Washing; 2x, 1x PBS (ThermoFisher), BioTek EL406 washer dispenser (Agilent).
10; Reagent; 10 uL; 1x PBS per well, sealed with clear adhesive tape.
NOTES (numbers refer to sequence numbers above).
1. NCI-H358 cells expressing eGFP-tagged delta133p53alpha were grown in T75 culture flasks and treated with doxycycline for 24h, at 10 ng/ml for eGFP-D133p53a cells (N-terminal cell) and 100 ng/ml for D133p53a-eGFP cells (C-terminal cells). Cells were trypsinized, counted using a Counted 3 Automated Cell Counter (Thermo Fisher), and diluted to a concentration of 200,000 cells/ml. A Multidrop Combi Reagent Dispenser (ThermoFisher) was used to dispense 800 cells/well in […] of doxycycline-free media, into 1536-well black/clear bottom low base plates (AuroraMicroplates).
2. After plating cells, 23 nl of compound library, DMSO vehicle control or positive control (5-azacytidine) were transferred by Pin Tool (Wako). The plate map layout was the same for each plate: (column 1) non-doxycycline treated cells + DMSO vehicle control; (column 2) doxycycline treated cells + DMSO vehicle control baseline; (column 3) doxycycline treated cells + positive control 57.5 uM final concentration 5-azacytidine; (column 4) doxycycline treated cells + serial dilution of 5-azacytidine, 16-point 1:2 titration spanning 1.8 nM to […] final concentration; (columns 5-48) doxycycline treated cells + titration of library compounds.
3. Cells were incubated at 37 °C, 5 % CO2, 95% RH with breathable metal lid for 24h.
4-10. […] After two washes, 10 ul of 1X PBS (Thermo Fisher) was dispensed to each well. Clear adhesive plate seals (VWR) were applied and plates stored at 4 °C.
11. […]
Potency means the concentration at half of the fitted maximal effect.

In order of falling activation:
1. CC(=O)OC1CC(C)C2(CCC3(CC(=O)OC3O)O2)C2(C)CCCC(C)(C)C12 (centres undefined)  22.3%
2. Nc1ncnc2c1C(=O)N(c1ccc(C3CCC(CC(=O)O)CC3)cc1)CCO2 (centres undefined)  18.6%
3. O=C(NCCc1c[nH]c2ccccc12)c1cccnc1  10.9%
4. COC(=O)C1=COC(OC2OC(CO)C(O)C(O)C2O)C2C1CC(OC(=O)C(O)CC(=O)O)C2C (centres undefined)  10.7%
5. CC(O)C(=O)/C=C/C=C/C(=O)OC1C=C2COC(=O)C2(O)C2(C)CCCC(C)(C)C12 (centres undefined)  10.7%
6. CCC=CC[C@H]1C(=O)CC[C@@H]1CC(=O)OC  10.3%
7. CN[C@@H]1CN(c2ccc3c(=O)c(C(=O)O)cn(-c4nccs4)c3n2)C[C@@H]1OC  8.83%
8. C=C[C@](C)(CC/C=C(\C)C(=O)O)O[C@@H]1OC[C@H](O)[C@H](O)[C@H]1O  7.14%
9. CC#CCn1c(N2CCC[C@@H](N)C2)nc2c1c(=O)n(Cc1nc(C)c3ccccc3n1)c(=O)n2C  6.37%
10. C[C@@H](c1ccc2nccn2c1)n1nnc2ncc(-c3cnn(C)c3)nc21  2.86%
11. C[C@@H]1CCN(C(=O)[C@H](CCCN=C(N)N)NS(=O)(=O)c2cccc3c2NC[C@H](C)C3)[C@@H](C(=O)O)C1  2.82%
12. C=C1CCC2C(C)(C)CC(O)CC2(C)C1CCC(C)CC(=O)O (centres undefined)  2.68%
13. C[C@@H](O)[C@H](N)C(=O)N1CCC[C@H]1C(=O)N1CCC[C@H]1C(=O)N[C@H](C(N)=O)[C@@H](C)O (H-TPPT-NH2)  1%
14. CC(=O)Oc1cc2c(s1)CCN([C@H](C(=O)C1CC1)c1ccccc1F)C2  0.477%
15. O=C1c2c(O)cc(O)cc2O[C@H](c2cc(O)c(O)c(O)c2)[C@H]1O  -0.847%
16. CC(C)CC(=O)N[C@H](C(=O)N[C@H](C(=O)N[C@@H](CC(C)C)[C@@H](O)CC(=O)N[C@@H](C)C(=O)N[C@@H](CC(C)C)[C@@H](O)CC(=O)O)C(C)C)C(C)C (Isovaleryl-VV[Sta]A[Sta]-OH)  -1.4%
17. CCOC(=O)[C@@H](N)CCC(=O)N[C@@H](CSCc1ccccc1)C(=O)N[C@@H](C(=O)OCC)c1ccccc1  -1.42%
18. Cc1cc(C(=O)N2CCN(c3cccc(Cl)c3)CC2)n(-c2ccccc2)n1  -1.43%
19. C=C1CC[C@H]2[C@@](C)(CCC(O)[C@@]2(C)CO)[C@@H]1/C=C/C(=C\C(=O)O)C(=O)O (some centres undefined)  -2.29%
20. Fc1ccc(N2CCN(CCC3OCCc4ccccc43)CC2)cc1 (centres undefined)  -6.21%
21. C[C@]1(OC(=O)/C=C/c2ccccc2)C[C@@H](O)[C@]2(O)C=CO[C@@H](O[C@@H]3O[C@H](CO)[C@@H](O)[C@H](O)[C@H]3O)[C@@H]21  -8.93%
22. C[C@@]1(O)[C@H](O)[C@@H](CO)O[C@H]1n1cnc2c(=O)[nH]c(N)nc21  -12.3%
23. COc1cc(O)c2c(c1)C1(OC2=O)C(C)=CC(=O)C1O (centres undefined)  -16%
24. COC(=O)C1C(c2ccc(O)cc2)C(C(=O)O)C1c1ccc(O)cc1 (centres undefined)  -18.3%
25. CC(O)C(O)/C=C/C=C/C(=O)O[C@@H]1C=C2COC(=O)[C@]2(O)[C@@]2(C)CCCC(C)(C)C12 (some centres undefined)  -18.3%
26. O=C(O)c1ccc2cc(-c3ccc(O)c(C45CC6CC(CC(C6)C4)C5)c3)ccc2c1  -20.4%
27. CN1C2CCC1CC(OC(=O)c1c[nH]c3ccccc13)C2 (centres undefined)  -37.1%
28. CCCCCCCCCCC(C)(C)C(=O)Nc1c(OC)cc(OC)cc1OC  -40.6%

With `NC1(Cc2ccc(Cl)cc2)CCN(c2ncnc3[nH]ccc23)CC1` the activation was -4.16% and 18.8%.
For `O=C(c1ccc(C(=O)N2CCC(N3CCCC3)CC2)c(Nc2ccccc2)c1)N1CCC(N2CCCC2)CC1`, the activation was 3.03% and -7.82%.
In the case of `COc1ccccc1OCC(O)CN1CCN(CC(=O)Nc2c(C)cccc2C)CC1` (centres undefined), the activation is reported as -19.2% and 6.83% and -14.1%.
For `COc1ccc2cc(-c3nc(-c4ccc(S(C)=O)cc4)[nH]c3-c3ccncc3)ccc2c1` (centres undefined), the activation was -7.86% and 8.04%.

With `CN(C)CC1CCn2c(c(C3=C(c4cn(C)c5ccccc45)C(=O)NC3=O)c3ccccc32)C1` (centres undefined) the Potency was 34.3 µM (active).
`COc1ccc(CNC(=O)Nc2ncc([N+](=O)[O-])s2)cc1` was tested, and the Potency was 33.8 µM (active).
With `[O-][n+]1ccccc1SSc1cccc[n+]1[O-]` the Potency was 0.379 µM (active).
`COc1cc(N2CCC(N3CCN(C)CC3)CC2)ccc1Nc1ncnc(Nc2ccccc2S(=O)(=O)C(C)C)n1` was tested, and the Potency was 24.3 µM (active) and 26.9 µM (active).
`O=C1NC(=O)C(c2c[nH]c3ccccc23)=C1c1c[nH]c2ccccc12` was tested, and the Potency was 27.3 µM (active).
In the case of `Cc1ccc(S(=O)(=O)/C=C/C#N)cc1`, the Potency is reported as 30.1 µM (active).
In the case of `Nc1nc(Nc2ccc(S(N)(=O)=O)cc2)nn1C(=O)c1c(F)cccc1F`, the Potency is reported as 24.3 µM (active) and 9.53 µM (active).
